The source of these data is PubChem BioAssay (NCATS).

“And” between values parts separate entries of the source, which are not always exact repeats. Equal entries are not always repeated. Records with an inconclusive call do not appear. Entries that show only a call come without a potency. The source made the active and inactive calls. Calls follow the shape of the dose curve; as a rule, active = well fitted inhibition curve with a large enough effect; inconclusive = small, poorly fitted or top-dose-only effect; inactive = flat fitted curve, though single readings scatter.
Potency is read from the fitted curve at half-maximal effect.

A short description of this assay: Primary qHTS for inhibitors of nuclear receptor binding SET domain protein 2 (NSD2) in an isogenic RCH-ACV NSD2 p.E1099K mutant (9B) (AID 1645876). Also: nearly all actives have a fitted effect of over 70% in size. The note with it: RCH-ACV (leukaemia line) NSD2 E1099K (9B) viability, CellTiter-Glo, 72 h; series mostly up to 44.9 µM.
Regarding `O=c1cc(-c2cccc3c2Sc2ccccc2S3)oc(N2CCOCC2)c1`, the Potency was 11.6 µM (active) and 14.8 µM (active). As for `NS(=O)(=O)c1ccc(NC2=CC(=O)c3ccccc3C2=O)cc1`, the entry is “inactive”; as for `O=C(Nc1cc(Cl)cc2c1[nH]c1cnccc12)c1cccnc1`, “inactive”; as for `O=C1C(Cl)=C(NCCN2CCOCC2)C(=O)c2ncccc21`, 7.42 µM (active).

For `CN(C[C@@H]1COCCO1)S(=O)(=O)Nc1ccc2ccc3ncc(-c4cnn(C)c4)cc3c(=O)c2c1`, the Potency was 5.15 µM (active). As for `O=C(O)c1ccccc1C(=O)Nc1ccc(-c2ccccc2)cc1`, the entry is “inactive”.
